Measurements published in PubChem BioAssay (Tox21).
Results filed as inconclusive are left out. Active and inactive are the calls of the source. Unless noted, calls come from the whole dose curve; as a rule, active = well fitted curve in the direction sought with a large enough effect in the repeat runs; inconclusive = weak or mixed curves; inactive = no such curve, though single readings can be large; an effect the other way counts as inactive or inconclusive.

How the values were obtained:
[1] = qHTS assay to identify small molecule agonists of the estrogen receptor beta (ER-beta) signaling pathway - cell viability counter screen (AID 1259380); note: nearly all actives have a fitted effect of over 30% in size; note: potency is the fitted concentration of half-maximal effect
Method in brief: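 Cells used were ER-beta-UAS-bla HEK293T in medium with 2% charcoal-stripped FBS. They were treated for 16 hr at 37C. Viability came from CellTiter-Glo luminescence.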

[2] = qHTS assay to identify small molecule antagonists of the estrogen receptor beta (ER-beta) signaling pathway - cell viability counter screen (AID 1259382); note: nearly all actives have a fitted effect of over 55% in size; note: potency is the fitted concentration of half-maximal effect
Method in brief: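 Agonist-stimulated (1nM E2) ER-beta-UAS-bla HEK293T cells are incubated with library compounds for 16 hr at 37C. Cell viability is then assessed in the reporter-assay wells by adding CellTiter-Glo and reading luminescence after 30 min.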

[3] = qHTS assay to identify small molecule agonists of the estrogen receptor alpha (ER-alpha) signaling pathway in the presence of an antagonist - cell viability counter screen (AID 1259386);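 note: cells exposed to compounds for 22 h at 37 °C before the viability read; nearly all actives have a fitted effect of over 30% in size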; note: potency is the fitted concentration of half-maximal effect
Method in brief: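 ICI-182,780 at 10.0nM final accompanies the compound titration (15 concentrations, 22hr, 37C) on VM7Luc4E2 cells. The CellTiter-Fluor fluorescence readout runs in the same wells as the luciferase assay.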

[4] = target: Progesterone receptor (Homo sapiens) (UniProt P06401); assay: qHTS assay to identify small molecule agonists of the progesterone receptor (PR) signaling pathway (AID 1346784; calls by dose curve; note: nearly all actives have a fitted effect of over 30% in size)
Chain of Progesterone receptor (Homo sapiens) (P06401 whole entry, looked up): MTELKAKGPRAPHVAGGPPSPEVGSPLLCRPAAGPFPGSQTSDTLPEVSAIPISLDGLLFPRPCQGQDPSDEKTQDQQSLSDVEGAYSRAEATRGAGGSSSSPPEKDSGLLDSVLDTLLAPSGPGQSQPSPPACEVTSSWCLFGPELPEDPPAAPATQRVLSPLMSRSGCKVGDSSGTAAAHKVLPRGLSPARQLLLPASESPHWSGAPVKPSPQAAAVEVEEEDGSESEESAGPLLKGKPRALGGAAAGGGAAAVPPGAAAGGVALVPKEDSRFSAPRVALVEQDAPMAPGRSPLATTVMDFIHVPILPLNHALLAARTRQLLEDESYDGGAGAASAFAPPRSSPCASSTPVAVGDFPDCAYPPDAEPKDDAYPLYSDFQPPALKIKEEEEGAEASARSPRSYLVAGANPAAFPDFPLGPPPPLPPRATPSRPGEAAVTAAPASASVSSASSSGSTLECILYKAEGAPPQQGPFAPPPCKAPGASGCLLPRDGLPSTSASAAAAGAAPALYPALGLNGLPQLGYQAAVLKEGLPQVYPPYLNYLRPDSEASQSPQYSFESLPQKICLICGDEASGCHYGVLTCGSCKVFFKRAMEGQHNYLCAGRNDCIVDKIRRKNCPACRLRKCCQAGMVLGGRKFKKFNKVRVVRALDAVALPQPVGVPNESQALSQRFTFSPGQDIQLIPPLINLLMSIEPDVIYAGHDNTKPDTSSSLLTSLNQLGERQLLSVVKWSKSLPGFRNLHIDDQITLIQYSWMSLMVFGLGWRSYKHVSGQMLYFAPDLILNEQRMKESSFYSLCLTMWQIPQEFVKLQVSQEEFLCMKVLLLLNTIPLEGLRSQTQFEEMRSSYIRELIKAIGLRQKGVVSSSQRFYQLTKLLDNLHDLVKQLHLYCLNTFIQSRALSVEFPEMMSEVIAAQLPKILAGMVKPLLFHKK
Method in brief: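 Beta-lactamase reporter read-out: after 16 hr compound treatment at 37C and a further 2 hr at room temperature with LiveBLAzer B/G FRET substrate, fluorescence was measured in PR-UAS-bla HEK 293T cells grown in 2% charcoal-stripped serum.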

[5] = target: Progesterone receptor (Homo sapiens) (UniProt P06401); assay: qHTS assay to identify small molecule antagonists of the progesterone receptor (PR) signaling pathway (AID 1346795; active = well fitted inhibition curve with a large enough effect in the signal ratio in the repeat runs, not every such curve was filed as active; the % refers to the signal ratio; note: potency is the fitted concentration of half-maximal effect)
Method in brief: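 Read-out is fluorescence from the LiveBLAzer B/G FRET substrate, cleaved by a UAS-controlled beta-lactamase in PR-UAS-bla HEK293T cells after 16 hr exposure to compound plus 1 nM promegestone (final), followed by 2 hr at room temperature.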

[6] = qHTS assay to identify small molecule antagonists of the progesterone receptor (PR) signaling pathway - cell viability counter screen (AID 1346798);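 note: HEK293T PR-UAS-bla cells stimulated with the agonist R5020; series mostly up to about 92 µM; nearly all actives have a fitted effect of over 50% in size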
Method in brief: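 HEK293T PR-UAS-bla, 2% charcoal-stripped FBS; 4 hr pre-plate; cpd + R5020, 16 h 37C; LiveBLAzer read first; then CellTiter-Glo 30 min RT, luminescence.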

[7] = qHTS assay to identify small molecule agonists of the progesterone receptor (PR) signaling pathway - cell viability counter screen (AID 1346799; calls by dose curve; note: nearly all actives have a fitted effect of over 45% in size)
Method in brief: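 Luminescence from CellTiter-Glo, added after the beta-lactamase FRET read in the same wells, gave cytotoxicity in PR-UAS-bla HEK293T cells treated with compounds for 16 hr at 37C.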

[8] = qHTS assay to identify small molecule antagonists of the TGF-beta/Smad signaling pathway - cell viability counter screen (AID 1346824); note: nearly all actives have a fitted effect of over 50% in size
Method in brief: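 SBE-bla HEK 293T cells were plated overnight at 37 C, then given compounds in DMSO plus TGF-beta1 (added as 0.25 ng/mL solution) for 5 hr. After the bla read, CellTiter-Glo was added to the same wells and luminescence read after 30 min at room temperature.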

[9] = qHTS assay to identify small molecule agonists of the TGF-beta/Smad signaling pathway - cell viability counter screen (AID 1346829); note: top concentration of the series differs between compounds; nearly all actives have a fitted effect of over 45% in size
Method in brief: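 Same-well cytotoxicity: CellTiter-Glo added after the 2 hr room-temperature beta-lactamase substrate step, luminescence measured 30 min later; cells had 5 hr of compound at 37 C.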

[10] = qHTS assay to identify small molecule agonists of the TGF-beta/Smad signaling pathway (AID 1346859; active = well fitted activation curve with a large enough effect in the signal ratio in the repeat runs, not every such curve was filed as active; the % refers to the signal ratio; note: series mostly up to about 77 µM)
Method in brief: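 SBE-bla HEK 293T, 4,000 cells/well, plated o/n; cpd in DMSO, 5 hr, 37 C/5% CO2; B/G FRET substrate 2 hr RT; ex 405, em 460/530 nm.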

[11] = Human pregnane X receptor (PXR) small molecule agonists, qHTS cell viability counter screen (AID 1346977); note: nearly all actives have a fitted effect of over 50% in size; note: potency is the fitted concentration of half-maximal effect
Method in brief: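 PXR-Luc HepG2, 2,000 cells/well, 5% charcoal-stripped FBS; 5hr settle; cpd 24hr, 37C/5% CO2; CellTiter-Fluor at 23hr, read 1hr later (fluorescence).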

[12] = Caspase-3/7 induction in HepG2 cells by small molecules, qHTS assay (AID 1346978); note: nearly all actives have a fitted effect of over 15% in size; note: potency is the fitted concentration of half-maximal effect
Method in brief: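 Wild-type HepG2 cells (2,000/well) were settled 5 h at 37 C, 5% CO2, then exposed to compounds in DMSO for 17 h. Caspase-3/7 activity was read by luminescence 30 min after adding Caspase-Glo 3/7 reagent at room temperature.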

[13] = Caspase-3/7 induction in CHO-K1 cells by small molecules, qHTS cell viability counter screen (AID 1346979); note: nearly all actives have a fitted effect of over 35% in size; note: potency is the fitted concentration of half-maximal effect
Method in brief: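 Cells (CHO-K1, wild type) are plated at 1,500 per well and incubated 5hr. Test compounds in DMSO are then pinned in, followed by 16hr at 37C and 5% CO2. Viability is read by CellTiter-Fluor fluorescence after 1hr.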

[14] = Caspase-3/7 induction in CHO-K1 cells by small molecules, qHTS assay (AID 1346980); note: nearly all actives have a fitted effect of over 15% in size
Method in brief: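 Wild-type cells were seeded at 1,500 per well and settled 5 hr at 37 C, 5% CO2, then exposed to DMSO-dissolved compounds for 17 hr. Caspase-Glo 3/7 reagent was added, and luminescence was read after 30min at room temperature.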

[15] = qHTS assay to identify small molecule agonists or antagonists of the thyroid stimulating hormone receptor (TSHR) signaling pathway - wild type cell line counter screen (AID 1259384; calls by dose curve)
Method in brief: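 Wild-type HEK293 cells were plated 18 h at 37 C/5% CO2, pin-dosed with compound plus Ro20-1724 medium, held 30 min at room temperature, then given cAMP-d2 and anti-cAMP-cryptate; fluorescence was read after 1 h. Fifteen concentrations, triplicate.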

[16] = target: Thyrotropin receptor (Homo sapiens) (UniProt P16473); assay: qHTS assay to identify small molecule antagonists of the thyroid stimulating hormone receptor (TSHR) signaling pathway (AID 1259385; calls by dose curve; note: nearly all actives have a fitted effect of over 20% in size; note: potency is the fitted concentration of half-maximal effect)
Chain of Thyrotropin receptor (Homo sapiens) (P16473 whole entry, looked up): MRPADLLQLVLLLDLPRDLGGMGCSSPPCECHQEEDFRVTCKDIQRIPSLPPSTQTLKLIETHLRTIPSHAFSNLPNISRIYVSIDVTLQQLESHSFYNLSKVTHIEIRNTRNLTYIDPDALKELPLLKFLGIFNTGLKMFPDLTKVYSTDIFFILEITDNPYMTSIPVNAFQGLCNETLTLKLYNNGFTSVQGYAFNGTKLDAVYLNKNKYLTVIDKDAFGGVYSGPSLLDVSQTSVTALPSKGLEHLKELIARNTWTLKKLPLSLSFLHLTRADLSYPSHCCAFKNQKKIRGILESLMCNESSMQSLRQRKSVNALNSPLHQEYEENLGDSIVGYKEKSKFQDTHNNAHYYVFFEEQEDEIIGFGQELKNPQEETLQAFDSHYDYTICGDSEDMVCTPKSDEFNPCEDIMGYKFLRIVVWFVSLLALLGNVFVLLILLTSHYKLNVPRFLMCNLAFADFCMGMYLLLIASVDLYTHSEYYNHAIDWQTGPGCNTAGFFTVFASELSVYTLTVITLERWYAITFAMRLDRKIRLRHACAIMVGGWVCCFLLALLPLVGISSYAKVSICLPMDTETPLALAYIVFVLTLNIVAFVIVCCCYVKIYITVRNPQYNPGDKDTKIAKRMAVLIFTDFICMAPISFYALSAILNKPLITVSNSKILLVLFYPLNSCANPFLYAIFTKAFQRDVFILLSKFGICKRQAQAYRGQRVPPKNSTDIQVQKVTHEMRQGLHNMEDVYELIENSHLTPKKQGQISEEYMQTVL
Method in brief: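 TSHR-HEK293 cells were plated and held 18 h at 37C/5% CO2, then given compound plus Ro20-1724 and stimulated with TSH at 1.5 ng/mL final. After 30 min at room temperature, cAMP was detected with cAMP-d2/anti-cAMP-cryptate (1 h) by fluorescence.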

[17] = target: Thyrotropin-releasing hormone receptor (Homo sapiens) (UniProt P34981); assay: qHTS assay to identify small molecule antagonists of the thyrotropin-releasing hormone receptor (TRHR) signaling pathway (AID 1346877; active = well fitted inhibition curve with a large enough effect in the repeat runs, not every such curve was filed as active; note: series mostly up to about 51 µM)
Chain of Thyrotropin-releasing hormone receptor (Homo sapiens) (P34981 whole entry, looked up): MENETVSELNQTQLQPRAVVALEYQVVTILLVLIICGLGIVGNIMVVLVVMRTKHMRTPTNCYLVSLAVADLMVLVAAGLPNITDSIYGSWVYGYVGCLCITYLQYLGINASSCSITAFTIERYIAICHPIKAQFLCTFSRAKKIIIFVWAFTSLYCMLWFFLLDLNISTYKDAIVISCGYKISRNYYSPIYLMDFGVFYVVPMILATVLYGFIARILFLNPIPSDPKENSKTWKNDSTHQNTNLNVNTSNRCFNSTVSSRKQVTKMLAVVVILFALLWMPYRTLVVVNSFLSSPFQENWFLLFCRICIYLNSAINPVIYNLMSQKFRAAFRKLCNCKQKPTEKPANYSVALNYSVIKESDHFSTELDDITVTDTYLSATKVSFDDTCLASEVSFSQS
Method in brief: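 Screening used HEK293 cells engineered with TRHR, with a brief 5 min room-temperature compound exposure preceding addition of TRH to 1 nM. The read-out was kinetic calcium-dye fluorescence, concentration-response from 15 doses in triplicate.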

[18] = target: Thyrotropin-releasing hormone receptor (Homo sapiens) (UniProt P34981); assay: qHTS assay to identify small molecule agonists of the thyrotropin-releasing hormone receptor (TRHR) signaling pathway (AID 1346891; calls by dose curve; note: series mostly up to about 58 µM)
Method in brief: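 Intracellular calcium rise, read as fluorescence every second for 3 min, served as the agonist signal in dye-loaded HEK293 cells expressing TRHR; each compound ran at 15 concentrations in triplicate.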

[19] = target: Estrogen receptor (Homo sapiens) (UniProt P03372); assay: qHTS assay to identify small molecule agonists of the estrogen receptor alpha (ER-alpha) signaling pathway in the presence of an antagonist (AID 1259383; calls by dose curve; note: top concentration of the series differs between compounds; nearly all actives have a fitted effect of over 15% in size)
Chain of Estrogen receptor (Homo sapiens) (P03372 whole entry, looked up): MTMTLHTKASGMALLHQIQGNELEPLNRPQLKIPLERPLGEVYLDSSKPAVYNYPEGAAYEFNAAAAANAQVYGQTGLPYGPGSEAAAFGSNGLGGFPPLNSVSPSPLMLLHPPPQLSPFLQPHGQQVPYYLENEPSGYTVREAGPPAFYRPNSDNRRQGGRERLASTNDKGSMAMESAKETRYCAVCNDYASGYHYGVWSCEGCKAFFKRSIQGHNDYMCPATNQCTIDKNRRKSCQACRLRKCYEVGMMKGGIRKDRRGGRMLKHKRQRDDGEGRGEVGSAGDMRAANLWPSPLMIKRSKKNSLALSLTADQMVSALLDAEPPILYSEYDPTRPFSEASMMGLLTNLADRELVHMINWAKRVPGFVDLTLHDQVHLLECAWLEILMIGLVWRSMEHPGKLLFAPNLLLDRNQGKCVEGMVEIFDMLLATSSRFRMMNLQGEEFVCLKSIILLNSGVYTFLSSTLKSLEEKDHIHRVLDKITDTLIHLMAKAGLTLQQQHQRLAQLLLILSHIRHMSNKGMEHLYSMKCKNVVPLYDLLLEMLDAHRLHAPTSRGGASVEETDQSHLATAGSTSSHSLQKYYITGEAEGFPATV
Method in brief: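 Using VM7Luc4E2 cells seeded 24hr before treatment, antagonist ICI-182,780 (10.0nM final) was added, followed by compounds at 15 concentrations. Plates incubated 22hr; ONE-Glo luminescence quantified reporter activity.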

Measured: Potency

CCOC(=O)[C@H](C)O
not listed: [15] | [16] | [17] | [18] | [19]
inactive: all other assays above

C=C(C)CCO
not listed: [5] | [19]
inactive: all other assays above

c1ccc2cc3c4ccccc4c4ccccc4c3cc2c1
active: [12] 6.89 µM | [13] 27.4 µM
not listed: [3] | [11] | [19]
inactive: all other assays above

C=C(C)C1CCC(C)CC1O (stereo unspecified)
not listed: [5] | [17] | [18] | [19]
inactive: all other assays above

CCN(CC)c1ccc(N=Nc2ccccc2)cc1
active: [1] 17.2 µM | [2] 30.6 µM | [16] 68.6 µM | [3] 30.6 µM | [5] 19.3 µM | [11] 27.3 µM | [13] 48.6 µM
inactive: [15] | [6] | [10] | [12] | [14]

CCCCCCCCCCCC(=O)Cl
active: [1] 34.4 µM
not listed: [2] | [5]
inactive: all other assays above

COc1cc([C@@H]2c3cc4c(cc3[C@@H](O[C@@H]3O[C@@H]5CO[C@@H](C)O[C@H]5[C@H](O)[C@H]3O)[C@H]3COC(=O)[C@H]23)OCO4)cc(OC)c1O
active: [5] 24.1 µM | [12] 53.9 µM
inactive: [1] | [2] | [15] | [16] | [4] | [8] | [9] | [14]
